An excerpt weighted towards active compounds, which were near 19% of everything screened.
MCF10A rereplic: A quantitative high throughput screen for small molecules that induce DNA re-replication in MCF 10a normal breast cells. actives 2.9% (n = 350,000). MCF 10A DNA re-replication, Hoechst nuclear intensity, 48 h. Potency, µM (highest dose often 46.1 µM), inactives show at the top dose activity, positive = re-replication, usual class: activators; also: potency is read from the fitted curve at half-maximal effect; % of control where 0% means no effect; nearly all actives have a fitted effect of over 50% in size
TDP1 cell CPT: qHTS for Inhibitors of human tyrosyl-DNA phosphodiesterase 1 (TDP1): qHTS in cells in presence of CPT; chicken DT40 Tdp1-/-;hTDP1 cells + 20 nM CPT, ATP luminescence, 48 h; Potency, µM (titrated, usually from 46.2 µM), without a hit: top-dose activity change, negative = growth inhibition, usual class: inhibitors; actives 12% (n = 420,000); also: potency is read from the fitted curve at half-maximal effect; % is scaled to controls: 0 for no effect and ±100 for the full control effect; nearly all actives have a fitted effect of over 55% in size
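Chicken DT40 Tdp1-/- cells stably complemented with human TDP1 were seeded at 400 cells/well in medium containing 20 nM camptothecin, exposed to pin-transferred compounds, and grown at 37 °C for at least 48 hr. Viability was read as ATP luminescence.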
TDP1 cell noCPT: qHTS for Inhibitors of human tyrosyl-DNA phosphodiesterase 1 (TDP1): qHTS in cells in absence of CPT. DT40 Tdp1-/- hTDP1 cells, no CPT, ATP luminescence, 48 h. Potency, µM (top dose mostly 46.2 µM), inactives show at the top dose activity change, negative = growth inhibition, hits mostly inhibitors. actives 15% (n = 420,000). AID 686978, 2013; also: potency is read from the fitted curve at half-maximal effect; % is scaled to controls: 0 for no effect and ±100 for the full control effect; nearly all actives have a fitted effect of over 55% in size
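Chicken DT40 Tdp1-/- cells stably complemented with human TDP1 were seeded at 400 cells/well with DMSO in place of 20 nM camptothecin. After compound pinning, cells grew at least 48 hr at 37 °C; viability read by CellTiter-Glo luminescence.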
SW480 rerep: A quantitative high throughput screen for small molecules that induce DNA re-replication in SW480 colon adenocarcinoma cells | AID 624297, 2012 | actives 1.8% (n = 340,000) | SW480 DNA re-replication, Hoechst DNA content imaging, 48 h | Potency, µM (series often up to 46.1 µM), inactives show top-dose re-replication activation, usual class: activators; also: potency is read from the fitted curve at half-maximal effect; % of control where 0% means no effect; nearly all actives have a fitted effect of over 55% in size
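Per well, 250 cells were exposed to pinned compound for 48 hr. Nuclear DNA was visualised with Hoechst (40 min, 37 C) and total object intensity recorded by fluorescence scanning.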
BCR signal inh: qHTS Assay to Find Inhibitors of Chronic Active B-Cell Receptor Signaling; Potency, µM (titrated, usually from 46.1 µM), inactives show top-dose activity change, negative = inhibition, most hits filed as inhibitors; AID 493014, 2011; actives 0.05% (n = 340,000); ABC-DLBCL IkBa-CBG/CBR reporter, luminescence ratio, 4 h; active = well fitted inhibition curve with a large enough effect in the signal ratio, with a control signal flat, not every such curve was filed as active; inconclusive = small, poorly fitted or top-dose-only effect, or effect the other way, or a change in a side signal; the % refers to the signal ratio;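 also: potency is read from the fitted curve at half-maximal effect; plate controls were basal doxycycline-induced cells for no effect and cells given 10 µM MG132 for full effect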
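Compounds up to 46 uM were incubated four hours with TMD8 cells whose green CBG68 luciferase is fused to IkappaBalpha; red CBR luminescence normalised the signal, and concentration-effect curves were fitted to fusion, red and ratio data.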
IL1B secr inh: qHTS for Inhibitors of Inflammasome Signaling: IL-1-beta AlphaLISA Primary Screen; activity change, % at 57.5 µM; THP-1 LPS/ATP IL-1B secretion, AlphaLISA, 16 h; hits give low values; actives 4.7% (n = 360,000); in the data active = activity change below about -50%; inconclusive = mostly about -30% to -49%; also: % is scaled to controls: 0 for no effect and ±100 for the full control effect
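Secreted IL-1B measured by AlphaLISA bead assay after 16 h compound exposure of THP-1 cells; compounds (final up to 57.5 uM) added 1 h before LPS (250 ng/mL) and ATP (1.25 mM) stimulation; lower signal means less secretion.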
* hit, by the source's call; i = inactive; ? = inconclusive; / = no result shown; [ ] = remark or other dose. Unless noted, calls follow the shape of the dose curve; as a rule, active = well fitted curve in the direction sought with a large enough effect; inconclusive = small, poorly fitted or top-dose-only effect, or another doubt; inactive = no such curve, though single readings can be large; an effect the other way counts as inactive or inconclusive.

SMILES | MCF10A rereplic | TDP1 cell CPT | TDP1 cell noCPT | SW480 rerep | BCR signal inh | IL1B secr inh
O=C(Nc1nnc(Cc2ccccc2F)s1)c1ccccc1Cl | 0% | ? | ? | -3% | ? | -4
CCC(=O)N1Cc2cc(C(=O)NCCOC)nc(-c3cccc(-c4ccc(C#N)cc4)c3)c2[C@H]1CCO | / | -18% | ? | / | / | 0
Cc1nc(SCC(=O)Nc2nc3ccccc3s2)c(C#N)c(C)c1C | 6.5µM* | ? | ? | 5.8µM* | ? | 63
C[n+]1ccc(/C=C/c2c[nH]c3ccc(F)cc23)cc1 | ? | 1.6µM* | 0.82µM* | ? | 12% | 31
O=C(O)CC/C(=N/NC(=O)c1ccc(-c2ccccc2)cc1)c1ccccc1 | 1% | 11% | 3% | -1% | -1% | i
CC(=O)c1ccc(NC(=S)NC(=O)/C=C/c2ccco2)cc1 | -10% | -10% | ? | -5% | -14% | -1
Cc1ccc(S(=O)(=O)N2CCC(=O)N(C(COCc3cccc(Cl)c3)C(C)C)CC2)cc1 (stereo not drawn) | -4% | ? | 21µM* | -1% | 4% | 14
O=S(=O)(c1ccc(N2CCN(S(=O)(=O)c3ccccc3)CC2)nc1)N1CCCC1 | 5% | 8% | -8% | -3% | 2% | -1
O=C(Nc1ccc(Cl)cn1)c1ccc(COc2ccccc2Br)o1 | ? | ? | ? | -10% | ? | 35
CCCCNC(=O)/C(C#N)=C/c1ccc(-c2ccc(S(=O)(=O)N3CCOCC3)cc2)o1 | ? | 7.3µM* | 10µM* | ? | 3% | -6
Cc1ccc(NC(=O)c2cc(S(=O)(=O)NCCC3=CCCCC3)ccc2F)cc1F | ? | ? | 16µM* | ? | ? | -77*
COCC(=O)Nc1cc(C(=O)N2CCCCC2c2nccs2)c2c(c1)nc(-c1ccncc1)n2C (stereo not drawn) | / | -5% | -6% | / | / | /
NC(=O)c1nn(Cc2ccccc2)c(=O)c2ccccc12 | -1% | 0% | ? | -6% | -10% | 23
CC(C)OCCCNC(=O)NC(=O)c1ccc(Cl)cc1 | -1% | ? | 26µM* | 1% | -1% | 14
COc1ccc(/C=C/C(=O)C(C(N)=O)=C2SCCS2)cc1 | 15% | ? | ? | 9% | 7% | ?
N#C/C(=C\c1cc2ccccc2nc1N1CCOCC1)C(=O)Nc1ccc(N2CCOCC2)cc1 | -3% | 13µM* | 16µM* | -4% | 2% | 12
Cc1ccc(C(=O)N(c2ccccc2)C2CC(C)N(C(=O)c3ccco3)c3ccccc32)cc1 (stereo not drawn) | 29% | 7.3µM* | 4.6µM* | -1% | 12% | -23
CC1CCC(NC(=O)c2ccc(CSc3nc4ccncc4n3Cc3ccc(F)cc3)cc2)CC1 (stereo not drawn) | / | ? | 7.3µM* | / | / | /
COc1ccc2c(CNC3CCC(C)CC3)c(C(=O)O)n(Cc3ccc(F)cc3)c2c1 (stereo not drawn) | / | ? | 16µM* | / | / | /
COc1ccc(Cc2nc(C)cc(Cl)n2)cc1[N+](=O)[O-] | -8% | -16% | -5% | 1% | 3% | 11
CCN1CCN(C(=O)NC(C(=O)NC2C(=O)N3C2SC(C)(C)C3C(=O)O)c2ccccc2)C(=O)C1=O (stereo not drawn) | / | 7% | 3% | / | / | /
CC[C@@H](CC1CCCCC1)C(=O)N(Cc1ccccc1)c1ccccc1 | 14% | 4.6µM* | 4.1µM* | -4% | 2% | 40
CC(C)C(=O)C1=Cc2cccc([N+](=O)[O-])c2OC1N1CCOCC1 (stereo not drawn) | -9% | ? | ? | 5% | ? | -60*
NC(=O)C1CCN(C(=O)c2ccccc2SCC(=O)NCC2CCCCC2)CC1 | -2% | 0% | -7% | -4% | -1% | 6
CCOc1ccccc1NC(=O)CN(C)S(=O)(=O)c1ccc2nc(C)sc2c1 | / | -6% | -28% | / | / | /
SMILES | MCF10A rereplic | TDP1 cell CPT | TDP1 cell noCPT | SW480 rerep | BCR signal inh | IL1B secr inh
CC1CCN(C(=O)Cn2cc(SCC(=O)NCc3ccc(F)cc3)c3ccccc32)CC1 | / | ? | 21µM* | / | / | /
CN(C)c1ccc(C=C2C=Cc3ccccc32)cc1 | 19% | -12% | -17% | -7% | / | ?
O=C1ON=C(c2ccccc2)/C1=C/c1ccc(O)cc1 | 21% | 23µM* | ? | 21% | 5% | -99*
C[C@@H]1CN([C@@H](C)CO)S(=O)(=O)c2ccc(Br)cc2O[C@@H]1CN(C)C(=O)c1ccc(F)cc1 | / | 21µM* | ? | / | / | -13
Clc1nc(NCc2ccco2)c2[nH]cnc2n1 | / | -3% | ? | / | / | /
CN(C)c1ccc(/C=C2\CCCCC2=O)cc1 | 2% | 20µM* | ? | 4% | -1% | -20
O=C(c1cc(C2CC2)nn1-c1ccccc1)N1CCN(c2ncc(C(F)(F)F)cc2Cl)CC1 | 13µM* | ? | -15% | -2% | 6% | -10
COc1ccc(C(=O)Nc2ccc3oc(-c4cc(Cl)ccc4Cl)nc3c2)cc1Br | / | -3% | 6% | / | / | /
CCc1cccc(NC(=O)CN(C)S(=O)(=O)c2ccc3c(c2)CCCN3C(C)=O)c1 | / | 21µM* | ? | / | / | /
CCC(C)(C)NC(=O)CN(CCc1cccc(C)c1)C(=O)c1csnn1 | 0% | -20% | -12% | 0% | -1% | 13
CCOCCCNC(=S)N1CCC(C(=O)c2ccc(C)cc2)CC1 | 12% | 18µM* | ? | 3% | -18% | -12
COc1ccccc1N1CCN(C(=O)CCCCCn2c(=S)[nH]c3cc4c(cc3c2=O)OCO4)CC1 | / | ? | 10µM* | / | / | 11
CN(CC(=O)Nc1ccc(Cl)c(Cl)c1)C1CCCCC1 | 29% | ? | ? | 22% | ? | -10
CCc1ccc(C(=O)c2cn(CC(=O)Nc3ccc4c(c3)OCCO4)c3ccc(C)cc3c2=O)cc1 | / | 2% | -1% | / | / | /
COc1cc2c(cc1NC(=O)c1cccc(F)c1)CCCC2 | 21% | ? | ? | 7% | 5% | -3

Screens as filed in PubChem BioAssay.
